Potency and affinity values are given separately. Calls of active or inactive are those of the source.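 How the source made its calls: active means every replicate test called active, each showing a drop in signal with a fitted potency within twice the top tested dose; inconclusive means tests disagree, or fits are weak, flat midrange or poor; inactive means every test flat, rising or fitted past the limit.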
Assay: lung carcinoma cell viability loss – CellTiter-Glo luminescence, dry powder, set 18, cytotoxicity control, dose response (AID 1117290)
Conditions: A549 viability, CellTiter-Glo ATP luminescence, 72 h; series mostly up to 26 µM

Question: For `CC(=O)N1CCN(C(=O)C2CCCN2C(=O)Nc2ccc(C)cc2)CC1` (stereo unspecified), which outcome is on record?
Answer: inactive

Question: With `CC(=O)N1CCN(C(=O)[C@@H]2CCN2C(=O)Nc2ccc(C)cc2)CC1` as the molecule, how does the outcome read?
Answer: inactive

Question: With `COc1ccc(C(=O)O)cc1S(=O)(=O)Nc1cc(C(F)(F)F)ccc1N(C)C` as the molecule, how does the outcome read?
Answer: inactive

Question: For `CC(=O)N1CCN(C(=O)C2(NC(=O)Nc3ccccc3F)CCCCC2)CC1`, which outcome is on record?
Answer: inactive

Question: Which outcome does the source give for `CC(=O)N1CCN(C(=O)C2(NC(=O)NC(C)(C)C)CCCCC2)CC1` here?
Answer: inactive

Question: With `O=S(=O)(Nc1cc(C(F)(F)F)ccc1N1CCCCC1)c1ccc(Br)cc1` as the molecule, how does the outcome read?
Answer: inactive

Question: Which outcome does the source give for `COc1ccc(C(=O)Nc2cc(F)ccc2N2CCCCC2)cc1S(=O)(=O)O` here?
Answer: inactive

Question: With `COc1cccc(NC(=O)NC2(C(=O)N3CCN(C(C)=O)CC3)CCCCC2)c1` as the molecule, how does the outcome read?
Answer: inactive

Question: For `CC(=O)N1CCN(C(=O)C2(NC(=O)Nc3ccc(F)cc3)CCCCC2)CC1`, which outcome is on record?
Answer: inactive

Question: With `NC(=NCCc1c[nH]c2ccccc12)NS(=O)(=O)c1cc(F)ccc1F` as the molecule, how does the outcome read?
Answer: inactive

Question: With `COc1ccc(C(=O)Nc2cc(C)ccc2N2CCCCC2)cc1S(=O)(=O)O` as the molecule, how does the outcome read?
Answer: inactive

Question: Which outcome does the source give for `COc1ccc(C(=O)Nc2cccc(C(F)(F)F)c2)cc1S(=O)(=O)O` here?
Answer: inactive

Question: With `COc1ccc(C(=O)O)cc1S(=O)(=O)Nc1ccc(N2CCCCC2)cc1C(F)(F)F` as the molecule, how does the outcome read?
Answer: inactive

Question: With `COc1ccc(C(=O)O)cc1S(=O)(=O)Nc1cc(C(F)(F)F)ccc1N1CCN(C(C)=O)CC1` as the molecule, how does the outcome read?
Answer: inactive

Question: Which outcome does the source give for `CC(=O)N1CCN(C(=O)C(C)(C)NC(=O)Nc2ccc(C)cc2)CC1` here?
Answer: inactive

Question: Which outcome does the source give for `O=[N+]([O-])c1ccc(S(=O)(=O)Nc2cc(C(F)(F)F)ccc2N2CCCCC2)c([N+](=O)[O-])c1` here?
Answer: inactive

— PubChem BioAssay AID1117290 (Broad Institute, 2014)
